# Source: PubChem
# HT1080 IDH1KD tx: kills HT-1080 cells with IDH1 knockdown; HT-1080 IDH1 knockdown viability, ATP luminescence, 48 h; Potency, µM (titrated, usually from 46.1 µM), inactives show at the highest dose activity, negative = toxicity, most hits filed as cytotoxic; hit rate 2% among 360,000;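 note: 0% = DMSO wells and -100% = cell-free medium wells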
#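 Using the IDH1-knockdown HT-1080 line run in the same batch and compound series as the NT line, viability after 48 h at 37 °C was determined by CellTiter-Glo luminescence and expressed as % activity.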
# DT40 TDP1 CPT: DT40-hTDP1 cell growth loss with CPT; hit rate 12% among 420,000; chicken DT40 Tdp1-/-;hTDP1 cells + 20 nM CPT, ATP luminescence, 48 h; Potency, µM (series often up to 46.2 µM), for the others: at the top dose activity change, negative = growth inhibition, hits mostly inhibitors; note: nearly all actives have a fitted effect of over 55% in size
#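 Cell growth measured by CellTiter-Glo luminescence after a minimum 48 h, 37 C compound exposure with 20 nM CPT in Tdp1-knockout DT40 cells stably expressing hTDP1, seeded 400/well; qHTS titration format.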
# KB-V1 cytotox: KB-V1 MDR subline cytotoxicity. KB-V1 MDR cells viability, CellTiter-Glo, 72 h. Potency, µM (top dose mostly 46.1 µM), hits mostly cytotoxic. hit rate 3.4% among 400,000. AID 1347076; note: nearly all actives have a fitted effect of over 60% in size
#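 Cells of the MDR subline KB-V1 are plated, dosed with compound at multiple concentrations, and incubated 72 h at 37 degrees C; CellTiter-Glo is then added and luminescence read after 10 min.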
# KB-3-1 tox: KB-3-1 parental cell cytotoxicity; Potency, µM (highest dose often 46.1 µM), most hits filed as cytotoxic; AID 1347075; KB-3-1 viability, CellTiter-Glo ATP luminescence, 72 h; hit rate 1.4% among 400,000; note: nearly all actives have a fitted effect of over 60% in size
#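 Multi-concentration cytotoxicity screen in KB-3-1 cells grown in DMEM lacking phenol red with 10% FBS. After 72 h at 37 °C with compound, ATP-dependent luminescence was recorded.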
# DT40 TDP1 no CPT: qHTS for Inhibitors of human tyrosyl-DNA phosphodiesterase 1 (TDP1): qHTS in cells in absence of CPT; DT40 Tdp1-/- hTDP1 cells, no CPT, ATP luminescence, 48 h; Potency, µM (series often up to 46.2 µM), inactives show at the highest dose activity change, negative = growth inhibition, most hits filed as inhibitors; AID 686978, 2013; hit rate 15% among 420,000; note: nearly all actives have a fitted effect of over 55% in size
#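 A cellular qHTS used chicken DT40 cells lacking endogenous Tdp1 but carrying stably transfected human TDP1. Compounds were applied without camptothecin, and cell growth kinetics were judged by ATP-dependent luminescence after ≥48 hr.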
# HT1080NT lethal: kills 2HG-producing HT-1080-NT fibrosarcoma cells. hit rate 1.6% among 360,000. HT-1080-NT fibrosarcoma viability, CellTiter-Glo ATP luminescence, 48 h. AID 686970. Potency, µM (highest dose often 46.1 µM), for inactives: top-dose activity, negative = less viability, hits mostly cytotoxic;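 note: NT is the 2HG producing partner of a matched IDH1 knockdown line; 0% = DMSO-treated cells and -100% = media-only wells without cells; nearly all actives have a fitted effect of over 55% in size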
#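 HT-1080-NT fibrosarcoma cells (2HG-overproducing), 750 cells/well in RPMI with 5% FBS, dosed after 2 h and incubated 48 h at 37C. CellTiter-Glo luminescence normalized to DMSO and no-cell wells; concentration-response curves fitted and classed.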
# An asterisk follows results filed as active; i = inactive; u = inconclusive; x = no result given; [ ] = dose if it differs, or a comment. Sampled rows, rich in hits. Any-hit rate of the full collection: about 19%. Calls come from the whole dose curve; as a rule, active = well fitted curve in the direction sought with a large enough effect; inconclusive = small, poorly fitted or top-dose-only effect, or another doubt; inactive = no such curve, though single readings can be large; an effect the other way counts as inactive or inconclusive. Unless noted, % is set by controls: 0 for no effect and ±100 for the full control effect; potency is the fitted concentration of half-maximal effect.
SMILES,HT1080 IDH1KD tx,DT40 TDP1 CPT,KB-V1 cytotox,KB-3-1 tox,DT40 TDP1 no CPT,HT1080NT lethal
NC(=O)n1c(O)c(C(=O)c2cccs2)c2cc(Cl)ccc21,x,-9.2%,x,x,u,x
COC(=O)/C=C/COc1ccccc1[N+](=O)[O-],-14.5%,9.2µM*,i,u,13µM*,-7.6%
Cn1c(SCC(=O)Nc2cccc(C(=O)O)c2)nnc1-c1cc2cc(Br)ccc2o1,6.8%,7.4%,i,i,0.4%,0.6%
Cc1ccc(CN2C(=O)C(CC(C)C)Nc3ncnc(N4CCN(c5ccccc5)CC4)c32)cc1 (configuration not stated),-7.1%,14.6µM*,u,u,20.6µM*,-1.4%
CC(C)NC(=O)c1cc(C2CCCCN2C(=O)c2ccc(C(C)C)cc2)on1 (configuration not stated),2.8%,u,i,i,u,-3.8%
COCCCNC(=O)c1c[nH]c2ccc(S(=O)(=O)N3CCc4ccccc43)cc2c1=O,u,-29.3%,i,u,u,u
COC(=O)c1ccccc1NC(=O)Cn1c(=O)n(CCCC(=O)NCc2ccccc2OC)c(=O)c2ccccc21,x,-28.5%,i,i,u,x
C[C@H](CO)N1C[C@H](C)[C@@H](CN(C)C(=O)Nc2ccccc2)Oc2ccc(NC(=O)Cc3ccccc3)cc2C1=O,8.5%,6.2%,i,i,-9.2%,4.8%
COc1ccc(F)c(CN2CCOc3ccc(CN4CCC(O)(c5cccnc5)CC4)cc3C2)c1,x,-6.9%[9.04 µM],x,x,u,x
Cc1cccc(NC(=O)CC2C(=O)NCCN2C(=O)Nc2ccc(Cl)cc2)c1 (configuration not stated),u,u,i,i,-25.7%,u
O=C(/C=C/c1cccc(F)c1)NC1CCN(Cc2ccccc2)CC1,2.8%,-13.0%,i,i,u,-5.6%
Cc1c(CCNC(=O)c2ccc(Br)o2)sc2nc(-c3ccc(F)cc3)nn12,x,11.6µM*,x,x,4.61µM*,x
COc1ccc(Cl)cc1NC(=S)NCCc1c[nH]c2ccccc12,u,u,u,20.6µM*,u,u
Nc1c(S(=O)(=O)c2ccccc2)c2nc3ccccc3nc2n1Cc1ccco1,-16.7%,18.4µM*,23.1µM*,u,u,-27.5%
CC1CCCC(NC(=O)C2CCN(S(=O)(=O)N3CCCCCC3)CC2)C1C (configuration not stated),6.0%,u,u,i,23.1µM*,15.9%
CCOc1cc(C(=O)NCc2ccncc2)cc(OCC)c1OCC,3.5%,-26.1%,7.31µM*,i,1.7%,10.3%
O=S(=O)(c1ccccc1)N1CCC2(CC1)CN(c1ccccc1)C2,x,-1.8%,x,x,u,x
CN1CCN(C2=Cc3ccccc3Sc3cc(F)c(Cl)cc32)CC1,u,u,u,u,29.1µM*,u
CCc1ccccc1-n1c(C)nc2cc(C(=O)NCCc3ccc(Cl)cc3)ccc21,x,u,i,i,u,x
COc1ccc(C(CC(=O)NCc2ccco2)c2ccc(F)cc2)cc1 (configuration not stated),-3.6%,-25.8%,i,i,-3.7%,0.8%
Cc1cccc(NC(=O)Nc2ccccc2)n1,-4.1%,-2.7%,u,u,-4.2%,1.2%
COc1ccccc1-c1cc2nc(NCCOc3ccccc3)ccn2n1,u,18.4µM*,i,i,16.4µM*,u
NC(=S)N/N=C/c1cccc(/C=N/NC(N)=S)c1,29.6%,-9.4%,i,i,-24.0%,27.7%
COC(=O)C1=C(C)NC(=O)NC1c1cn(-c2ccccc2)nc1-c1ccc(OC)c(Br)c1 (configuration not stated),x,-24.8%,i,i,u,x
COC(=O)c1c(NC(=O)c2nc3ccccc3s2)sc2c1CCN(C(C)=O)C2,-3.5%,7.31µM*,u,i,6.51µM*,9.0%
SMILES,HT1080 IDH1KD tx,DT40 TDP1 CPT,KB-V1 cytotox,KB-3-1 tox,DT40 TDP1 no CPT,HT1080NT lethal
Cc1ccc(C2(c3ccccc3)NC(=O)N(CC(=O)NC3(C#N)CCCC3)C2=O)cc1C (configuration not stated),-7.2%,-9.5%,i,i,-5.3%,-2.4%
Cc1ccc(CN2CCc3nnc(C(NS(C)(=O)=O)C(C)C)n3CC2)cc1C (configuration not stated),x,-11.8%,x,x,-0.6%,x
C/C=C/c1ccc(OCC(=O)Nc2cc(OC)c(OC)c(OC)c2)c(OC)c1,-14.3%,13µM*,u,u,11.6µM*,-14.7%
Cc1ccc(C(=O)OCC(=O)Nc2ccc3c(c2)OCO3)cc1S(=O)(=O)N1CCOCC1,14.6%,8.8%,i,i,-8.8%,8.1%
CC1(C(=O)NS(=O)(=O)c2ccc(C#N)cc2)CCN1C(=O)Cc1cc(F)ccc1F (configuration not stated),14.3%,-3.9%,i,i,10.2%,27.8%
NC(=S)N/N=C/c1ccc2ccccc2c1,2.2%,23.1µM*,u,i,23.1µM*,-1.5%
CCOc1ccccc1C(=O)NC1(C(F)(F)F)C(=O)Nc2c1c(=O)[nH]c(=O)n2-c1ccccc1 (configuration not stated),x,-2.8%,u,i,10.4%,x
COc1ccccc1NC(=O)C1CCN(S(=O)(=O)c2cn(C)cn2)CC1,x,-0.5%,x,x,-11.2%,x
Cc1ccc(C(=O)Nc2nc(-c3ccc([N+](=O)[O-])cc3)cs2)o1,16.3%,14.6µM*,i,i,11.6µM*,29.4%
COc1ccccc1N1CCN(C(=O)c2cc3ccc4ccc(C)[nH]c4c3n2)CC1,x,u,u,i,20.6µM*,x
CCn1cc(CN2CCCC(C(=O)Nc3cccc(-c4cc5ccccc5[nH]4)c3)C2)cn1 (configuration not stated),u,4.0%,u,i,u,16.4µM*
O=C(c1ccncc1)N1CCC2(CC1)CCN(c1ccccc1)CC2,x,-8.4%,x,x,u,x
COc1ccc(/C=C/C(=O)c2ccc([N+](=O)[O-])o2)cc1OC,u,0.581µM*,u,u,1.16µM*,u
